Assay results from PubChem BioAssay (NCI).
This is part of a sample that, as a whole, favours compounds with a hit. Of some 83,000 tested, about 20% had one in any assay.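 48-hour exposure, single concentration, 96-well plates; percent growth endpoint where 0 means no net growth. Active: below 10.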 Unmarked numbers belong to inactive results. Activity calls are given as the source filed them.

Legend:
Test in all cases: NCI-60 one-dose screen, 48 h (100 = growth as untreated, 0 = no growth, -100 = all killed)
Settings in all cases: 10 µM unless noted
NCI-H23 lung = system: NCI-H23 lung
NCI-H226 lung = system: NCI-H226 lung
NCI-H322M lung = system: NCI-H322M lung
HOP-62 NSCLC = system: HOP-62 NSCLC
NCI-H460 lung = system: NCI-H460 lung
HOP-92 NSCLC = system: HOP-92 NSCLC
NCI-H522 lung = system: NCI-H522 lung
A549/ATCC NSCLC = system: A549/ATCC NSCLC
786-0 renal = system: 786-0 renal
COLO 205 colon = system: COLO 205 colon

Row | SMILES | growth (NCI-H23 lung) | growth (NCI-H226 lung) | growth (NCI-H322M lung) | growth (HOP-62 NSCLC) [%] | growth (NCI-H460 lung) | growth (HOP-92 NSCLC) | growth (NCI-H522 lung) | growth (A549/ATCC NSCLC) | growth (786-0 renal) | growth (COLO 205 colon)
1 | CCS(=O)(=O)Nc1ccc(C(=O)CC2(O)C(=O)Nc3ccccc32)cc1 (stereo not drawn) | 92.5% | 91.5% | 98.4% | 94.6 | 105% | 38.2% | 105% | 107% | 108% | 93.8%
2 | C#CCN(C)CCCOc1ccc(NC(=O)CCCCCCC(=O)NO)cc1Cl | 28.1% | 63.1% | 26.5% | 30.1 | 25.8% | -14% (active) |  | 20.5% | 39.3% | -26.1% (active)
3 | N#C/C(=N\Nc1ccc(F)cc1)C(=O)Nc1cc(-c2ccccc2)nn1-c1ccccc1 | 0.456% (active) | 2.16% (active) | 0.72% (active) | 18.2 | 4.31% (active) | -21.3% (active) |  | 11% | 21.3% | -7.35% (active)
4 | C/C(=C(/C)C1CC1CCNC1CCC(NC(=O)OC(C)(C)C)CC1)c1ccccc1 (stereo not drawn) | 70.8% | 80.1% | 89.2% | 84.4 | 57.6% | 54.8% |  | 73.4% | 65.6% | -56% (active)
5 | CN1CCN(c2ccc(Nc3nc(NCCCNS(=O)(=O)c4cccc5ccccc45)c4sccc4n3)cc2)CC1 | 30.4% | 86% | 11.4% | 25.6 | -14% (active) | -43.6% (active) |  | -9.22% (active) | -82.1% (active) | -74.1% (active)
6 | O=C1C(SCc2ccccc2)=C(Cl)CN1c1ccc(Cl)cc1 | 80.5% | 99% | 98.2% | 109 | 106% | 104% |  | 101% | 103% | 119%
7 | COc1cc2oc(-c3cccc(NC(=O)[C@@H](N)C(C)C)c3)cc(=O)c2c(OC)c1OC | 103% | 107% | 102% | 103 | 103% | 91.9% |  | 94.6% | 87.1% | 111%
8 | CCCCCCN1C=C/C(=C\C(=O)n2ccc3ccccc32)c2ccccc21 | 9.61% (active) | 52.9% | 93.5% | 89.6 | 87.7% | 82.6% |  | 84.3% | 86.6% | 87.3%
9 | Cn1c2nc3ccccc3c-2cc2ccccc21 | 44.9% | 53% | 4.32% (active) | 51.3 | 13.4% | 57.2% | 41.6% | 28.4% | 38% | 26%
10 | CCCCCc1ccc(S(=O)(=O)Nc2cc(-c3csc(N)n3)ccc2OC)cc1 | 88.7% | 80% | 103% | 108 | 99.5% | 97.3% | 84.9% | 88% | 99.1% | 117%
11 | Cc1cc2nc(C(Cl)Cl)nc(-c3ccc(S(=O)(=O)N(C)C)cc3)n2n1 | 44.4% | 71.8% | 69.3% | 32.8 | 27.5% | 50% | 76.9% | 37% | 94.5% | 25.2%
12 | NS(=O)(=O)c1nnc(/N=C/c2c(O)[nH]c3ccccc23)s1 | 96.3% | 95% | 104% | 86.6 | 105% | 88.1% | 99.9% | 108% | 98.2% | 115%
13 | O=C(Nc1cccc(C(F)(F)F)c1)N1CCN(c2cc(-c3cn(-c4ccccc4)nc3-c3cccc(O)c3)ccn2)CC1 | 37.7% | 30.3% | 73.9% | 91.3 | 63.4% | 35.7% | 31% | 44.8% | 54.6% | 60%
14 | COc1ccc([C@H]2C(=O)N(c3cc(OC)c(OC)c(OC)c3)[C@@H]2c2ccc(OC)c(O)c2)cc1 | 24.4% | 41.8% | 43.3% | 26.7 | 4.38% (active) | 6.76% (active) | -49.2% (active) | 21.6% | 6.39% (active) | -76.1% (active)
